In PubChem BioAssay AID590 (National Center for Advancing Translational Sciences (NCATS), 2007):
About 6,500 (11%) of roughly 59,000 compounds were called active. Roughly 15% stayed inconclusive and do not appear here. No stated cut-off is given here; in the data, active means max dye-equivalent concentration above about 10 nM; inconclusive means mostly about 1.1 nM to 9.6 nM; inactive means weaker than that. For the sample, actives were picked, then their nearest neighbours and some compounds at random.

experiment: qHTS Assay for Spectroscopic Profiling in A350 Spectral Region; details: Compound autofluorescence, 340/450 nm, Alexa 350 dye-equivalents; hits give high values
From the text: NIH Molecular Libraries Screening Centers Network [MLSCN]
NIH Chemical Genomics Center [NCGC]
Occasionally, the artifactual effect may originate from the compounds own spectral or other biophysical properties which generally tend to track its assay concentration. Pre-screening/profiling the library with respect to the compounds spectral properties should help one exclude false positives early on. While the most informative fluorescent profiling data set is obtained by performing a full excitation and emission scan of each well by using a monochromator-based plate reader, such an approach is practical only on a very limited scale as scanning each well requires long time. An alternative approach, applied here, is to perform plate reader scans using selected excitation and emission wavelength pairs to generate a multidimensional relational database that correlates compound concentration and the respective relative fluorescence intensity at a given wavelength set. A standard curve of Alexa 350 (A 350) present on each plate as six-point concentration series, was used to compute a normalized fluorescence response, termed dye-equivalent concentration, for each compound at each concentration.
NCGC Assay Protocol Summary:
100 mM Tris buffer, pH 8.0
The wells in columns 1 through 4 of a Kalypsys polypropylene 1536-well compound plate were filled with standard solutions of fluorophore corresponding to the spectral region of interest. Solutions of A 350 were placed in the following wells: I1, J1: 3 mM, I2, J2: 300 uM, I3, J3: 30 uM, I4, J4: zero (DMSO), K1, L1: 3 uM, K2, L2: […], K3, L3: 300 nM, K4, L4: zero (DMSO).
Six uL of buffer were dispensed to 1536-well Greiner black plates. Compounds and dye standards (23 nL) were transferred via Kalypsys PinTool. The plates were incubated for 15 min at room temperature, and then read on ViewLux (Perkin-Elmer) High-throughput CCD imager using 340 nm and 450 nm excitation and emission filter set.
Keywords: NIH Roadmap, MLSCN, MLI, MLSMR, qHTS, NCGC, A350, A-350, Fluorescent Profiling.

SMILES | max dye-equivalent concentration
COc1ccc(N2C(=O)c3cccc4cccc(c34)C2=O)nn1 | 160 nM (active)
Fc1ccccc1OCCSc1nc2ccccc2o1 | inactive
Fc1ccc(Cn2nnnc2C(c2cccs2)N2CCCCCC2)cc1 (stereo not given) | inactive
COCCNc1ccnc(-c2cccc(NS(C)(=O)=O)c2)n1 | inactive
O=C(Oc1cccnc1)c1cc2ccccc2oc1=O | 96 nM (active)
CCOC(=O)c1cc(-c2nnc(-c3cc(OC)c(OC)c(OC)c3)o2)c(C)nc1C | 18 nM (active)
Cc1ccc(-c2c3c(=O)n(C)c(=O)n(C)c3cn2-n2cnnc2)cc1 | inactive
O=C(Nc1cccc(F)c1)N1CC2(CCN(C(=O)c3csnn3)CC2)C1 | inactive
Clc1cccc(-c2nc3nc4ccccc4nc3n2Cc2ccco2)c1 | 150 nM (active)
Cc1cc(=O)oc(C)c1C(=O)Nc1cnc2ccccc2c1 | 12 nM (active)
COc1c(C(=O)N2CCCC2)ccc2ccccc12 | inactive
O=C(c1csnn1)N1CCC2(CCN(Cc3nccs3)CC2)CC1 | inactive
COc1ncc2nc(-c3ccc(Cl)cc3)c(=O)n(C)c2n1 | 34 nM (active)
CCCC(=O)N1c2ccc(-c3csc(N)n3)cc2CC1C (stereo not given) | inactive
CCOC(=O)CSc1nnc(CNC(=O)c2ccco2)n1-c1ccc(F)cc1 | inactive
Cc1ccc2nc(CC(=O)c3ccc4ccccc4c3)c(=O)[nH]c2c1 | inactive
Cc1ccc(C(=O)NC2CCN(C(=O)N3CCOCC3)CC2)cc1 | inactive
COC(=O)c1cc(Cl)c(NC(=O)c2ccco2)cc1OC | inactive
O=C(O)[C@@H](O)Cc1ccccn1 | inactive
Cc1ccc(S(=O)(=O)N2CCOCC2)cc1C(=O)NCc1ccc(F)cc1 | inactive
CCOC(=O)C1=C(C)NC(C)=C(C(=O)OCC)C1c1ccccn1 | 330 nM (active)
CN(C)CCSS(=O)(=O)O | inactive

SMILES | max dye-equivalent concentration
O=P(O)(CP(=O)(c1ccccc1)c1ccccc1)c1ccccc1 | inactive
CCOC(=O)C1(Cc2ccc(O)cc2)NC(c2ccccc2F)C2C(=O)N(C)C(=O)C21 (stereo not given) | inactive
O=C(Nc1ccc(-c2nnc(-c3ccccc3)o2)cc1)C1CCCO1 (stereo not given) | inactive
COC(=O)c1ccc(NC(=O)CSc2nnc(CNc3ccc(OC)cc3)n2C)cc1 | inactive
CCOC(=O)N1CCN(C(=O)CNC(=O)Cc2ccc(Cl)cc2)CC1 | inactive
COC(=O)c1c(NC(=O)CSc2nncs2)sc2c1CCCCC2 | inactive
N#C/C=C1\Sc2ccccc2C(=O)N1CC(=O)N1CCN(S(=O)(=O)c2ccccc2)CC1 | 15 nM (active)
Cc1nc(N2CCCC2C(=O)O)c2oc3ccccc3c2n1 (stereo not given) | inactive
CCCN1Cc2cccc(C(=O)NCc3ccccc3)c2C1=O | inactive
CCCCN(CCCC)C(=O)CCS(=O)(=O)c1ccc2c(c1)n(C)c(=O)c(=O)n2C | inactive
Cc1nc(-c2ccc(NC(=O)c3cccs3)cc2)cs1 | 280 nM (active)
Cc1ccnc(N2CCCC(C(=O)Nc3cc(F)ccc3C)C2)n1 (stereo not given) | inactive
CCn1nnc(NC(=O)c2c(OC)cccc2OC)n1 | inactive
COc1ccccc1CN1CC2(CCN(S(=O)(=O)c3ccccc3)CC2)C1 | inactive
COc1cc(C2C(C(=O)c3ccc(C)o3)=C(O)C(=O)N2Cc2cccnc2)ccc1O (stereo not given) | inactive
Cc1cc(C)c2c(n1)nn1c(N3CCOCC3)cc(C)nc21 | 7500 nM (active)
CC(C)C1Cc2c(sc3c2c(=O)n(-c2ccccc2)c2nncn32)CO1 (stereo not given) | inactive
O=C(CN1CCN(S(=O)(=O)/C=C/c2ccccc2)CC1)NC(=O)NCc1ccco1 | inactive
CCOC(=O)c1c(NC(=O)c2cccs2)sc(C)c1C | 180 nM (active)
Fc1ccc(-c2ccc(-c3nn4c(-c5ccco5)nnc4s3)o2)cc1 | 68 nM (active)
NC[C@@H]1O[C@H](O[C@@H]2[C@H](O[C@@H]3O[C@H](CO)[C@@H](COC[C@H]4O[C@@H](CN)[C@@H](O)[C@@H](O)[C@@H]4N)[C@@H]3O)[C@@H](O)[C@@H](N)C[C@H]2N)[C@@H](N)[C@H](O)[C@@H]1O | inactive
Cc1nnc2sc(-c3ccco3)nn12 | inactive

SMILES | max dye-equivalent concentration
O=C(NCc1ccccn1)c1cnc2sccn2c1=O | inactive
O=C1CC(c2cccc(F)c2)C2=C(CCCC2=O)N1 (stereo not given) | inactive
COC(=O)c1ccc(CSc2nc3ccccc3c(=O)n2-c2cccc(OC)c2)o1 | inactive
Cc1nnc(SCC(N)=O)n1CC1CCCO1 (stereo not given) | inactive
c1ccc2c(Nc3ccncc3)nc(-c3ccoc3)nc2c1 | inactive
CC(=O)c1cccc(NC(=O)N2CCCC2C(=O)NCCC(C)C)c1 (stereo not given) | inactive
O=C(CSc1nnc(-c2cccs2)n1-c1ccccc1)N1CCN(C(=O)c2ccco2)CC1 | inactive
CC(C)(C)n1nnc(CCc2nnn(C(C)(C)C)n2)n1 | inactive
CC(=O)OC(C)C[N+](C)(C)C (stereo not given) | 570 nM (active)
O=C(c1cnccn1)N1CCC2(CCN(Cc3cc(C(F)(F)F)cc(C(F)(F)F)c3)CC2)CC1 | inactive
O=S(=O)(Nc1ccccn1)c1ccc(Oc2ccccc2)cc1 | inactive
CC1=C(C(=O)OC2CCCCC2)C(c2cccnc2)n2ncnc2N1 (stereo not given) | inactive
CCOc1ccccc1Oc1cn[nH]c1-c1ccc(OC)cc1O | inactive
O=C(NCc1ccc(Cl)cc1)c1cc2c(nc3sccn32)s1 | inactive
CCC(CC)C(=O)Nc1cc(C(=O)OC)cc(C(=O)OC)c1 | inactive
O=C(O)c1nn(-c2ccc(Cl)cc2)c2c1C(=O)c1ccccc1C2=O | inactive
CCC(c1nnnn1Cc1ccccc1)N(Cc1cc2cc(OC)ccc2[nH]c1=O)CC1CCCO1 (stereo not given) | 32 nM (active)
COc1ccc(/C(O)=C2/C(=O)C(=O)N(CCCN(C)C)C2c2ccccc2)cc1OC (stereo not given) | inactive
N#Cc1ccc(CN2CCCC3(CCN(C(=O)c4ccco4)CC3)C2)cc1 | inactive
Fc1ccc2nc(-c3ccccc3)nc(SCc3nnc(-c4ccccc4)o3)c2c1 | 38 nM (active)
C=CCSC1=C(C#N)C(c2cc(Br)c(O)c(OC)c2)CC(=O)N1 (stereo not given) | inactive
CC(=O)N1CCN(c2ccc(NCc3ccc(C(C)C)cc3)cc2)CC1 | inactive

SMILES | max dye-equivalent concentration
CN(Cc1ccccc1)Cc1ccccc1F | inactive
CCc1c(C)nc2ncnn2c1N1CCC(C(=O)NCc2ccc3c(c2)OCO3)CC1 | inactive
O=C(CSc1nc2[nH]ncc2c(=O)n1-c1ccccc1)N1CCCc2ccccc21 | inactive
CN(C)c1ccc(CNC23CN4CN(CN(C4)C2)C3)cc1 | inactive
Brc1ccc(Nc2c3c(nc4ncnn24)CCC3)cc1 | inactive
CC(C)(C)c1cc(C(=O)NCc2cccnc2)ccn1 | inactive
O=C(O)CCCc1ccccc1 | inactive
O=P(c1ccc2c(c1)OCCO2)(N1CCOCC1)N1CCOCC1 | inactive
Cc1cc(NC(=O)c2cc(-c3cccs3)on2)nn1Cc1ccc(Cl)cc1 | inactive
C/C(N)=C(\C#N)C(=O)NCCc1ccccn1 | 12 nM (active)
CCOc1nc(OCC)nc(-n2cc(-c3ccccc3)nn2)n1 | inactive
COCCCn1c(CCC(=O)O)ccc1-c1ccc(F)cc1 | 1500 nM (active)
O=S1(=O)CC(NCc2ccccc2)C(Nc2ccc(Cl)cc2)C1 (stereo not given) | inactive
Cn1c(=O)[nH]c(=O)c2c1nc(Br)n2CCCCSc1nc2ccccc2o1 | inactive
CC1Cc2cc(/C(O)=C3\C(=O)C(=O)N(CCN4CCOCC4)C3c3ccccc3F)ccc2O1 (stereo not given) | inactive
Cc1c(C)c2c(c(C)c1O)CC[C@@](C)(CN1CCN(c3cc(N4CCCC4)nc(N4CCCC4)n3)CC1)O2 | 11 nM (active)
Cc1ccc2c(CSc3nncs3)cc(=O)oc2c1 | inactive
CCCCCCn1c(CN2CCCC(C)C2)nc2c1c(=O)n(C)c(=O)n2C (stereo not given) | inactive
O=C(Oc1ccc(-c2nc(-c3ccccn3)no2)cc1)c1ccccc1 | inactive
O=c1cc(-c2ccccc2)[nH]c2nc(Cl)ccc12 | 69 nM (active)
O=C(Nn1cnc2ccccc2c1=O)c1ccc(F)cc1Cl | inactive
CCC(C)Sc1nc2c(c(=O)[nH]c(=O)n2C)n1CC(O)COc1cccc2ccccc12 (stereo not given) | inactive

SMILES | max dye-equivalent concentration
Cc1ccc(Cn2c(C)nc3c(c2=O)c2nc4ccccc4nc2n3Cc2ccco2)cc1 | 1000 nM (active)
O=C1Nc2ccccc2C12Nc1ccccc1S2 (stereo not given) | inactive
COc1ccc(OCC(=O)N2CCN(C(=O)c3cccs3)CC2)cc1 | inactive
CC1(C)Cc2c(sc3nc4n(c(=N)c23)CCCCC4)CO1 | inactive
O=c1nc(N2CCOCC2)nc2n1CCO2 | inactive
C=CCNc1nnc(SCC(=O)N2CCCCC2)c2ccccc12 | 15 nM (active)
CC[C@]1(O)CC2CN(CCc3c([nH]c4ccccc34)[C@@](C(=O)OC)(c3cc4c(cc3OC)N(C=O)[C@H]3[C@@](O)(C(=O)OC)[C@H](OC(C)=O)[C@]5(CC)C=CCN6CC[C@]43[C@@H]65)C2)C1 (stereo not given in full) | inactive
CCCOC(=O)Cc1c(O)c2ccccc2[nH]c1=O | inactive
CCS(=O)(=O)n1nc(-c2ccccc2)nc1SCc1ccccc1 | inactive
O=C(c1cc(-c2cccs2)on1)N1CCCCC1 | inactive
COc1ccc(CCNS(=O)(=O)c2ccc(F)cc2)cc1OC | inactive
CS(=O)(=O)N(Cc1nc2sc3c(c2c(=O)[nH]1)CCCC3)C1CCCCC1 | 44 nM (active)
COC(=O)c1ccc(N(CC(=O)NC2CCCC2)C(=O)CNC(=O)c2ccco2)cc1 | inactive
CC(C)CCNC(=O)CN(C(=O)Cn1nnc(-c2ccc(F)cc2)n1)C1CCCC1 | inactive
Cn1cccc1C(=O)N1CCC[C@@]2(CCN(Cc3nccs3)C2)C1 | inactive
CC(C)c1ccc(-c2nn[nH]n2)cc1 | inactive
CCOC(=O)c1cc(NC(=O)c2cccnc2)cc(C(=O)OCC)c1 | inactive
CCC(C)(C)n1nnnc1C(c1cccs1)N1CCN(Cc2ccccc2)CC1 (stereo not given) | inactive
CSc1cccc(NC(=O)CSc2ccccc2)c1 | inactive
C=C(C)COc1ccc(-c2n[nH]c(C)c2-c2ccccc2OC)c(O)c1 | inactive
CCOc1ccc(CCNC(=O)C2CCN(c3ccc(N4CCOCC4)nn3)CC2)cc1OCC | 560 nM (active)
CC(=O)N1CCC2(CC1)CCN(c1ccncc1)CC2 | inactive
